Drawing on PubChem BioAssay, this text covers z-score and composite z-score for four compounds.

Assay [1] in a line: optical density shifts of acrAB sulA E. coli – strain DRC41, OD650, 48 h, E. coli filamentation inducer project, primary screen (AID 1152).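 Note: E. coli MC1000 strain DRC41 lacking acrAB efflux pump and sulA.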 The following applies: higher = more signal, called active from +8 up or from −8 down.
Assay [2] can be described thus: probe aLefty1 binding on compound microarray – biochemical, small-molecule microarray, 635/667 nm fluorescence, primary screen (AID 1153).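 Note: score merges spot fluorescence with signal-to-noise ratio from the scanned slide images.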 The following applies: higher = more signal.
Assay [3] is described as follows: plasmodial surface anion channel blockers, osmotic lysis – cell-based, P. falciparum Indochina, OD700, 1 h, primary screen (AID 1154). The following applies: P. falciparum Indochina infected RBC osmotic lysis, higher = more signal, called active from +8 up or from −8 down.
The nature of assay [4]: plasmodial surface anion channel blockers, osmotic lysis – cell-based, P. falciparum Indochina, OD700, 2 h, primary screen (AID 1155).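 Note: lysis reports solute entry through the parasite surface anion channel PSAC.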 The following applies: P. falciparum Indochina infected erythrocytes, higher = more signal, called active from +8 up or from −8 down.
A short description of assay [5]: changes in parasitized red cell lysis, either direction – P. falciparum Indochina, OD700, 3 h, PSAC antagonist project, primary screen (AID 1156). The following applies: P. falciparum-infected erythrocytes, osmotic lysis, higher = more signal, called active from +8 up or from −8 down.
Assay [6] in a line: plasmodial surface anion channel blockers, osmotic lysis – cell-based, P. falciparum Indochina, OD700, 18 h, primary screen (AID 1157). To be noted: P. falciparum Indochina infected erythrocytes, osmotic lysis OD700, 18 h; higher = more signal, called active from +8 up or from −8 down.
A short description of assay [7]: S6 kinase pathway phospho-S6 level changes – cell-based, A549, cytoblot, luminescence, serum-stimulated, primary screen (AID 1158).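 Note: serum-stimulated A549 lung adenocarcinoma cells; signal is phosphorylated S6 detected by cytoblot immunostaining with HRP secondary.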 The following applies: 5 h, higher = more signal.
Assay [8] has as its target NADPH oxidase 2 (Homo sapiens) (UniProt P04839). Put plainly: compounds shifting NOX2 Amplex Red fluorescence – cell-based, HEK293-NOX2, PMA-stimulated, NOX inhibitor project, primary screen (AID 1159). Note: test concentration not given here. To be noted: 45 min, higher = more signal, called active from +8 up or from −8 down.
The target in assay [9] is NADPH oxidase 4 (Homo sapiens) (UniProt Q9NPH5). Put plainly: compounds shifting NOX4 Amplex Red fluorescence – cell-based, HEK293-NOX4, tetracycline-induced, NOX inhibitor project, primary screen (AID 1160). The following applies: HEK293-NOX4, Amplex Red H2O2 fluorescence, 45 min; higher = more signal, called active from +8 up or from −8 down.
Sequence of NADPH oxidase 4 (Homo sapiens) (Q9NPH5 whole entry, looked up): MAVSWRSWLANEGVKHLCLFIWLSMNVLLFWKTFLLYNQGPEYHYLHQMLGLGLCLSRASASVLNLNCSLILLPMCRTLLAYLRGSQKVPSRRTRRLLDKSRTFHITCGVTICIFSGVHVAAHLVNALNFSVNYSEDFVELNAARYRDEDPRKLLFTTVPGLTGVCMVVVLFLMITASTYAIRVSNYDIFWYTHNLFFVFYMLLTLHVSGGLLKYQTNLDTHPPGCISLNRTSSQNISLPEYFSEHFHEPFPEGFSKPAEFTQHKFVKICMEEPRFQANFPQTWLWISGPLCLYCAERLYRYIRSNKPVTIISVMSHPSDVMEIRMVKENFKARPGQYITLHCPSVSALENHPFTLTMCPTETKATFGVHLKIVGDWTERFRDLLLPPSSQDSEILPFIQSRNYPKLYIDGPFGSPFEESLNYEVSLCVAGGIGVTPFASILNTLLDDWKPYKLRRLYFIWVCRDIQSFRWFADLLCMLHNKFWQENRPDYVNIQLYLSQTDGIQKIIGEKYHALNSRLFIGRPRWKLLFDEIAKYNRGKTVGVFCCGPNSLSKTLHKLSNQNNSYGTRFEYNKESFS
The target in assay [10] is NADPH oxidase 5 (Homo sapiens) (UniProt Q96PH1). Put plainly: compounds shifting NOX5 Amplex Red fluorescence – cell-based, HEK293-NOX5, NOX inhibitor project, primary screen (AID 1161). The following applies: HEK293-NOX5, ionomycin, 45 min, higher = more signal.
Sequence of NADPH oxidase 5 (Homo sapiens) (Q96PH1 whole entry, looked up): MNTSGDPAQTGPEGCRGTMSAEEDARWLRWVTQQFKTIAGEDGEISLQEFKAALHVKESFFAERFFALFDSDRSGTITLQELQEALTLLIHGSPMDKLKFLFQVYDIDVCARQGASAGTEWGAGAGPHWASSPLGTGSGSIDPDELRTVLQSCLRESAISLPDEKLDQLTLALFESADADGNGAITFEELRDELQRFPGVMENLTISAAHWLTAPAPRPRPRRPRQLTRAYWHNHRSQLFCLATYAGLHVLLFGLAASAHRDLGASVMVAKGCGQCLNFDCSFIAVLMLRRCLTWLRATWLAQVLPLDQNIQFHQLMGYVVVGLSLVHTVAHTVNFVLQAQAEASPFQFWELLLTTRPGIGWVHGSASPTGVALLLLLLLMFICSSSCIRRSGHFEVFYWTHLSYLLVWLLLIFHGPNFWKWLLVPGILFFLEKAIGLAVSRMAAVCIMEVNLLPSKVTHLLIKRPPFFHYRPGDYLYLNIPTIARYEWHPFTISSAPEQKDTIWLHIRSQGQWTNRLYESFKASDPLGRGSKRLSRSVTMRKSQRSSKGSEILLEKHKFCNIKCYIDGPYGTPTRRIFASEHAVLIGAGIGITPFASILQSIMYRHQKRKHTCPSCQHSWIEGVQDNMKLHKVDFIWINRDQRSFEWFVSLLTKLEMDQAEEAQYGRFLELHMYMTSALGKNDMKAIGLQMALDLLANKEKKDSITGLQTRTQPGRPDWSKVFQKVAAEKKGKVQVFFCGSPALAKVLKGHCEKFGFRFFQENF
A short description of assay [11]: compound effects on lung adenocarcinoma cell viability – A549, calcein-AM fluorescence, 48 h, basal, profiling panel (AID 1162). Note: test concentration not given here. The following applies: higher = more signal.
Assay [12] in a line: compound effects on differentiated 3T3-L1 adipocyte viability – cell-based, 3T3-L1 adipocytes, calcein-AM fluorescence, 48 h, basal, profiling panel (AID 1163). Note: test concentration not given here. To be noted: 3T3-L1 adipocytes viability, higher = more signal.
The nature of assay [13]: compound effects on hepatocellular carcinoma cell viability – HepG2, calcein-AM fluorescence, 48 h, basal, profiling panel (AID 1164). Note: test concentration not given here. To be noted: higher = more signal.
Assay [14] is described as follows: compound effects on multiple myeloma cell viability – MM1S, calcein-AM fluorescence, 48 h, basal, profiling panel (AID 1165).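 Note: viability of MM1S multiple myeloma cells under basal unstimulated conditions; test concentration not given here.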 The following applies: higher = more signal.
A short description of assay [15]: calcein-AM signal in unstimulated myeloma cells – cell-based, calcein-AM fluorescence, 48 h, PK04 Diversity Set, profiling panel (AID 1166).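 Note: cells grown under basal conditions without added stimulus; test concentration not given here.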 The following applies: RPMI8226 myeloma viability, higher = more signal.
Assay [16] is described as follows: JC-1 mitochondrial signal, unstimulated HepG2 cells – cell-based, JC-1 fluorescence, 24 h, 100 nL compound, profiling panel (AID 1167). Note: test concentration not given here. To be noted: HepG2 mitochondrial potential, higher = more signal.
Assay [17] is described as follows: JC-1 mitochondrial signal, unstimulated adipocytes – cell-based, JC-1 fluorescence, 3T3-L1 adipocytes, 24 h, 100 nL compound, profiling panel (AID 1168). Note: test concentration not given here. The following applies: JC-1 mitochondrial fluorescence, higher = more signal, called active from +8 up or from −8 down.
Assay [18] can be described thus: JC-1 mitochondrial signal, unstimulated myeloma cells – cell-based, JC-1 fluorescence, RPMI8226, 24 h, 100 nL compound, profiling panel (AID 1169). Note: test concentration not given here. To be noted: JC-1 mitochondrial potential fluorescence, higher = more signal.
The nature of assay [19]: JC-1 mitochondrial signal, unstimulated MM1S myeloma – cell-based, JC-1 fluorescence, 24 h, 100 nL compound, profiling panel (AID 1170). Note: test concentration not given here. To be noted: MM1S mitochondrial potential, higher = more signal.
A short description of assay [20]: resazurin metabolic signal in A549 cells – cell-based, resazurin fluorescence, 24 h, PK04 Diversity Set, profiling panel (AID 1171). Note: test concentration not given here. The following applies: A549 viability, higher = more signal, called active from +8 up or from −8 down.

Molecules are shown by their SMILES. Activity calls are given as the source filed them.

Sequence of NADPH oxidase 2 (Homo sapiens) (P04839 whole entry, looked up): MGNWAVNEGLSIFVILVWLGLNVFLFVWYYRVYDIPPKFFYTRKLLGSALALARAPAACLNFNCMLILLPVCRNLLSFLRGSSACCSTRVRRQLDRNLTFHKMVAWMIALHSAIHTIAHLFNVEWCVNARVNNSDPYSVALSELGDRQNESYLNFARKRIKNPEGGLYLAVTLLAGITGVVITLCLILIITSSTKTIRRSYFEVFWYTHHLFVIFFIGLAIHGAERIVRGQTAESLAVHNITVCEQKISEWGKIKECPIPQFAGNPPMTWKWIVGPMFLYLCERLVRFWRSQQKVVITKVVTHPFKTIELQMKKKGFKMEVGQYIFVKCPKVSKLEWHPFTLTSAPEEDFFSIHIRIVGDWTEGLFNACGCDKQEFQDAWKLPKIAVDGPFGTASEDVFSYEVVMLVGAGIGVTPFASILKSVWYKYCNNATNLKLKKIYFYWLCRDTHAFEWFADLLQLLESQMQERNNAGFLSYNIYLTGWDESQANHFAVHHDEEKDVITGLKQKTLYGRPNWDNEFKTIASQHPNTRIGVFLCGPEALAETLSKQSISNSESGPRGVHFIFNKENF

Take `C[C@@H]1C=CCC(=O)OC[C@H]2O[C@@H](C=C[C@@H]2O)[C@H](C)C=CCC(=O)OC1`: the z-score is 0.625 (inactive) in assay [1]; 0.119 (inactive) in assay [3]; -1.48 (inactive) in assay [4]; -0.71 (inactive) in assay [5]; -2.02 (inactive) in assay [6]; 1.61 in assay [7]. In addition, the z-score in assay [8] is -0.601 (inactive); in assay [9], 0.346 (inactive); in assay [10], 0.58; in [11] it was 0.164; in [12], -0.0309; in assay [13] it was 1.37. Besides, the z-score in assay [14] was 0.35; in assay [15], 0.72; in assay [16], 0.909; in assay [17] it was 1.27 (inactive); in assay [18], -0.0914; in [19] it was 1.21. Further, in assay [20], the z-score was -0.976 (inactive). The same compound gave a composite z-score in assay [2] of -0.106.
Consider `C#CCCCON=C1C[C@@H](O)[C@@H](O)[C@@H]2[C@@H]3C(=O)N(c4ccc(F)cc4F)C(=O)[C@@H]3CC[C@@H]12`, for which the z-score in assay [1] was 0.177 (inactive); in assay [3], 1.22 (inactive); in [4], 0.719 (inactive); in assay [5], 0.642 (inactive); in [6], 0.0591 (inactive); in [7], -0.404. The z-score was 2.01 (inactive) in [8]; 0.813 (inactive) in [9]; 0.0107 in [10]; -0.194 in assay [11]; -0.566 in [12]; -1.07 in assay [13]. Besides, the z-score is 0.344 in assay [14]; -0.865 in assay [15]; 0.843 in [16]; -1.15 (inactive) in assay [17]; 0.0995 in assay [18]; -0.413 in [19]. Further, the z-score in assay [20] is 0.193 (inactive). The same compound came in with a composite z-score in assay [2] of -0.147.
Take `CCC=CCCC(OC(=O)c1ccc(Br)cc1)C1=CCCCC1=O` (stereo not given): the z-score is -0.686 (inactive) in [1]; 3.4 (inactive) in [3]; 0.626 (inactive) in assay [4]; -0.0019 (inactive) in [5]; -0.366 (inactive) in assay [6]; 0.86 in [7]. Besides, the z-score in assay [8] is -0.126 (inactive); in assay [9], -0.534 (inactive); in [10], -3.12; in assay [11], -0.211; in assay [12] it was -0.648; in assay [13] it was -0.805. The z-score is -3.68 in assay [14]; -3.51 in assay [15]; -1.12 in assay [16]; -0.711 (inactive) in [17]; -0.449 in assay [18]; -1.97 in [19]. The z-score in [20] is 0.863 (inactive). In assay [2], this compound showed a composite z-score of -0.3.
For `CCOC(=O)NN=C1C[C@@H](O)[C@@H](O)[C@@H]2[C@@H]3C(=O)N([C@@H](C)c4ccccc4)C(=O)[C@@H]3CC[C@@H]12`, the z-score in [1] was -0.0718 (inactive); in [3], -0.308 (inactive); in assay [4], 0.0095 (inactive); in assay [5] it was -0.611 (inactive); in [6], -0.0871 (inactive); in assay [7], -0.25. In addition, the z-score in assay [8] was -0.819 (inactive); in assay [9], 0.589 (inactive); in [10], -0.143; in assay [11], 0.0669; in assay [12] it was -1.33; in assay [13] it was -0.624. Besides, the z-score in [14] is 0.372; in assay [15] it was -0.112; in assay [16], -0.369; in assay [17], -0.878 (inactive); in assay [18], -0.92; in [19], -0.834. For the same compound, in assay [20], the z-score is 0.4 (inactive). Moreover, the composite z-score in assay [2] was -0.0523.
